In the supplement of paper PMC6897291:

tested on: U-2932; assay: growth inhibition by drug plus 177Lu-lilotomab satetraxetan (1 - RLU/untreated control) (fraction); higher = stronger inhibition; conditions: 10 nM; time (day): 6; 177Lu-lilotomab satetraxetan 1 ug/ml
Outline: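 With or without 18 h pretreatment by a radiolabelled anti-CD37 antibody conjugate (~600 MBq/mg; 0.5 µg/ml RIVA, 1 µg/ml U-2932), RIVA and U-2932 cells were washed and plated at 3,000 cells/well. Pre-printed compound doses were 10/100 nM for RIVA and 10/1,000 nM for U-2932. Growth inhibition uses RealTime-Glo RLU relative to the untreated no-drug wells. The calculation is 1 − RLU/mean of 48 such wells per plate, with reads daily from day 3 after 1 h at 37°C.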

Row | Compound | growth inhibition by drug plus 177Lu-lilotomab satetraxetan
1 | CC(=O)Nc1ccc(OC[C@](C)(O)C(=O)Nc2ccc([N+](=O)[O-])c(C(F)(F)F)c2)cc1 [Andarine (GTX-007)] | 0.162
2 | Cc1ccccc1-n1c(Cn2cnc3c(N)ncnc32)nc2cccc(C)c2c1=O | 0.209
3 | N[C@@H](Cc1ccc(N(CCCl)CCCl)cc1)C(=O)O [Melphalan] | 0.143
4 | C[C@]12CCC(=O)C(O)=C1CC[C@@H]1[C@@H]2CC[C@]2(C)C(=O)CC[C@@H]12 [Formestane] | 0.141
5 | CC1=C2C[C@H]3[C@@H](CC=C4C[C@@H](O)CC[C@@]43C)[C@@H]2CC[C@]12O[C@@H]1C[C@H](C)CN[C@H]1[C@H]2C [Cyclopamine] | 0.127

same assay, conditions: 1000 nM; time (day): 3; 177Lu-lilotomab satetraxetan 1 ug/ml

Row | Compound | growth inhibition by drug plus 177Lu-lilotomab satetraxetan
6 | Cn1cc(C2=C(c3cn(C4CCN(Cc5ccccn5)CC4)c4ccccc34)C(=O)NC2=O)c2ccccc21 | -0.0807
7 | O=C(Oc1ccc([N+](=O)[O-])cc1)N1CCC(C(O)(c2ccc3c(c2)OCO3)c2ccc3c(c2)OCO3)CC1 | -0.0484
8 | O=C(O)c1nn(Cc2ccc(Cl)cc2Cl)c2ccccc12 [Lonidamine] | 0.0882
9 | N.N.[Cl][Pt][Cl] [Cisplatin] | -0.00976
10 | O=P1(N(CCCl)CCCl)NCCCO1 (centres undefined) [Cyclophosphamide monohydrate] | -0.0442
11 | CCC1(c2ccc(N)cc2)CCC(=O)NC1=O (centres undefined) [Aminoglutethimide (Cytadren)] | -0.00688
12 | Cc1cc2c(C(C)C)c(O)c(O)c(C=O)c2c(O)c1-c1c(C)cc2c(C(C)C)c(O)c(O)c(C=O)c2c1O [Gossypol] | -0.0917
13 | CC(O)(CS(=O)(=O)c1ccc(F)cc1)C(=O)Nc1ccc(C#N)c(C(F)(F)F)c1 (centres undefined) [Bicalutamide (Casodex)] | -0.0729
14 | CC(C)[C@]12O[C@H]1[C@@H]1O[C@]13[C@]1(O[C@H]1C[C@H]1C4=C(CC[C@@]13C)C(=O)OC4)[C@@H]2O [Triptolide] | 0.965
15 | CN(C)CCN(C)CCc1ccc(Cl)c(Cl)c1 | -0.131
16 | C=C1C[C@@H]2[C@H](CC[C@]3(C)C(=O)CC[C@@H]23)[C@@]2(C)C=CC(=O)C=C12 [Exemestane] | -0.0113
17 | CC[C@@H](C(=O)[C@@H](C)[C@@H](O)[C@H](C)[C@@H]1O[C@@H]([C@@H](CC)C(=O)O)CC[C@@H]1C)[C@H]1O[C@]2(C=C[C@@H](O)[C@]3(CC[C@@](C)([C@H]4CC[C@](O)(CC)[C@H](C)O4)O3)O2)[C@H](C)C[C@@H]1C [Salinomycin (Procoxacin)] | 0.381
18 | CC(=O)Nc1ccc(OC[C@](C)(O)C(=O)Nc2ccc([N+](=O)[O-])c(C(F)(F)F)c2)cc1 [Andarine (GTX-007)] | -0.0087
19 | Cc1ccccc1-n1c(Cn2cnc3c(N)ncnc32)nc2cccc(C)c2c1=O | 0.0591
20 | N[C@@H](Cc1ccc(N(CCCl)CCCl)cc1)C(=O)O [Melphalan] | 0.00364
21 | C[C@]12CCC(=O)C(O)=C1CC[C@@H]1[C@@H]2CC[C@]2(C)C(=O)CC[C@@H]12 [Formestane] | -0.0681
22 | CC1=C2C[C@H]3[C@@H](CC=C4C[C@@H](O)CC[C@@]43C)[C@@H]2CC[C@]12O[C@@H]1C[C@H](C)CN[C@H]1[C@H]2C [Cyclopamine] | -0.0532

same assay, conditions: 1000 nM; time (day): 4; 177Lu-lilotomab satetraxetan 1 ug/ml

Row | Compound | growth inhibition by drug plus 177Lu-lilotomab satetraxetan
23 | Cn1cc(C2=C(c3cn(C4CCN(Cc5ccccn5)CC4)c4ccccc34)C(=O)NC2=O)c2ccccc21 | -0.0188
24 | O=C(Oc1ccc([N+](=O)[O-])cc1)N1CCC(C(O)(c2ccc3c(c2)OCO3)c2ccc3c(c2)OCO3)CC1 | 0.0258
25 | O=C(O)c1nn(Cc2ccc(Cl)cc2Cl)c2ccccc12 [Lonidamine] | 0.147
26 | N.N.[Cl][Pt][Cl] [Cisplatin] | 0.0376
27 | O=P1(N(CCCl)CCCl)NCCCO1 (centres undefined) [Cyclophosphamide monohydrate] | 0.00578
28 | CCC1(c2ccc(N)cc2)CCC(=O)NC1=O (centres undefined) [Aminoglutethimide (Cytadren)] | 0.0339
29 | Cc1cc2c(C(C)C)c(O)c(O)c(C=O)c2c(O)c1-c1c(C)cc2c(C(C)C)c(O)c(O)c(C=O)c2c1O [Gossypol] | -0.0427
30 | CC(O)(CS(=O)(=O)c1ccc(F)cc1)C(=O)Nc1ccc(C#N)c(C(F)(F)F)c1 (centres undefined) [Bicalutamide (Casodex)] | 0.0514
31 | CC(C)[C@]12O[C@H]1[C@@H]1O[C@]13[C@]1(O[C@H]1C[C@H]1C4=C(CC[C@@]13C)C(=O)OC4)[C@@H]2O [Triptolide] | 0.976
32 | CN(C)CCN(C)CCc1ccc(Cl)c(Cl)c1 | -0.0418
33 | C=C1C[C@@H]2[C@H](CC[C@]3(C)C(=O)CC[C@@H]23)[C@@]2(C)C=CC(=O)C=C12 [Exemestane] | 0.0549
34 | CC[C@@H](C(=O)[C@@H](C)[C@@H](O)[C@H](C)[C@@H]1O[C@@H]([C@@H](CC)C(=O)O)CC[C@@H]1C)[C@H]1O[C@]2(C=C[C@@H](O)[C@]3(CC[C@@](C)([C@H]4CC[C@](O)(CC)[C@H](C)O4)O3)O2)[C@H](C)C[C@@H]1C [Salinomycin (Procoxacin)] | 0.516
35 | CC(=O)Nc1ccc(OC[C@](C)(O)C(=O)Nc2ccc([N+](=O)[O-])c(C(F)(F)F)c2)cc1 [Andarine (GTX-007)] | 0.0374
36 | Cc1ccccc1-n1c(Cn2cnc3c(N)ncnc32)nc2cccc(C)c2c1=O | 0.0697
37 | N[C@@H](Cc1ccc(N(CCCl)CCCl)cc1)C(=O)O [Melphalan] | 0.0898
38 | C[C@]12CCC(=O)C(O)=C1CC[C@@H]1[C@@H]2CC[C@]2(C)C(=O)CC[C@@H]12 [Formestane] | -0.018
39 | CC1=C2C[C@H]3[C@@H](CC=C4C[C@@H](O)CC[C@@]43C)[C@@H]2CC[C@]12O[C@@H]1C[C@H](C)CN[C@H]1[C@H]2C [Cyclopamine] | 0.0394
